Screening data deposited in PubChem BioAssay by several laboratories.
Sampled rows, rich in hits. Any-hit rate of the full collection: about 3.9%.
VHR inh abs – VHR1 phosphatase inhibitors, primary screen, biochemical, absorbance, uHTS. Dual specificity protein phosphatase 3 (Homo sapiens), P51452. recombinant VHR phosphatase, pNPP absorbance. inhibition, % at 13.3 µM. 0.52% of 290,000 active. AID 1654, 2009; in the data active = inhibition above about 50%
3CLpro inhibitor – SARS-CoV 3CLpro protease inhibitors, primary screen, biochemical, quenched FRET; Replicase polyprotein 1ab (Severe acute respiratory syndrome coronavirus), P0C6X7; recombinant SARS-CoV 3CLpro, quenched FRET peptide cleavage; inhibition, % at 6 µM; 0.14% of 290,000 active; AID 1706, 2009; in the data active = inhibition above about 12%
Autofluor counter – counter-screen for toxin protease inhibitors: compound fluorescence | compound autofluorescence counterscreen, microsphere flow cytometry; stronger effect = higher value | fluorescence intensity (concentration not given with the values) | 3.1% of 360,000 active | AID 624483; in the data active = fluorescence intensity above about 16000; inconclusive = no clear call, values can overlap the other calls
BoNT A protease – BoNT/A light chain protease inhibitors, primary screen, biochemical, flow cytometry, MLPCN library; 0.17% of 360,000 active; inhibition, % at 10 µM; Botulinum neurotoxin type A light chain protease (Clostridium botulinum A str. ATCC 3502); AID 588499, 2011; multiplex microsphere protease substrate cleavage; also: plate controls were buffer without enzyme for full effect and enzyme alone for no effect
BoNT F protease – BoNT/F light chain protease inhibitors, primary screen, biochemical, flow cytometry, MLPCN library; Multiplex microsphere protease cleavage assay; inhibition, % at 10 µM; 0.22% of 360,000 active; AID 588497, 2011; in the data active = inhibition above about 35%, passing the limit was not always enough; inconclusive = no clear call, values can overlap the other calls; also: plate controls were buffer without enzyme for full effect and enzyme alone for no effect
Anthrax LF prot – Bacillus anthracis LF protease inhibitors, primary screen, biochemical, multiplex microsphere, MLPCN library | inhibition, % at 10 µM | multiplex microsphere protease cleavage assay | AID 588501, 2011 | 0.12% of 360,000 active | Lethal factor (Bacillus anthracis), P15917; also: plate controls were buffer without enzyme for full effect and enzyme alone for no effect
Target sequence (P15917 whole entry, looked up): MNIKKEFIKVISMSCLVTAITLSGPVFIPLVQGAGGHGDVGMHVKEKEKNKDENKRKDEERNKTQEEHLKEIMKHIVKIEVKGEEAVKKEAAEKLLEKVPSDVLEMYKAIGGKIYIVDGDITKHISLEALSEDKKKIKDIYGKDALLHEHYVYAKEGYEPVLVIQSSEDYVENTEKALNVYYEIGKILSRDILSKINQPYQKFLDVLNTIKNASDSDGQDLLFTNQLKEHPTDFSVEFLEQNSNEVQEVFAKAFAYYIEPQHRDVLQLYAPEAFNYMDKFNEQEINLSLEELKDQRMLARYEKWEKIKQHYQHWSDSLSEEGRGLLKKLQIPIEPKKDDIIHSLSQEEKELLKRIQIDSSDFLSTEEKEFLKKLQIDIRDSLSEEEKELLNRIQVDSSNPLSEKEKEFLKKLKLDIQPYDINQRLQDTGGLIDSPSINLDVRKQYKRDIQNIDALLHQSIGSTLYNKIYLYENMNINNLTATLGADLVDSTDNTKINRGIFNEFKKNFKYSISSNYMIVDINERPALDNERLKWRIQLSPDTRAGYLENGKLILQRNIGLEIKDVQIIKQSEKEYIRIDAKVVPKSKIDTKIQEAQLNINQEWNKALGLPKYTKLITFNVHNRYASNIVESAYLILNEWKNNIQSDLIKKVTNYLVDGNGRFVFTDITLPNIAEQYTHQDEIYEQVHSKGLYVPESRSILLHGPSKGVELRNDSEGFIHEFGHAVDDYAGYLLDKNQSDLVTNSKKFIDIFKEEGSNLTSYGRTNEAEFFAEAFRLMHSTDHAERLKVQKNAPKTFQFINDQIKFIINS
* marks the source's active call; other numbers are inactive results; ! = a repeat was not active. Rule as the data show it, unless noted: active = inhibition above about 30%; inconclusive = no clear call, values can overlap the other calls; inactive = below that.

For CSc1ccc(-c2nc(CSCC(=O)N3CCOCC3)c(C)o2)cc1 the results were VHR inh abs 21, 3CLpro inhibitor -3, Autofluor counter 22931*, BoNT A protease inconclusive, BoNT F protease -3 and Anthrax LF prot -1.
Screening C=CCn1c(O)c(C(CC)=Nc2ccccc2NC(=O)CC)c(=O)[nH]c1=O returned VHR inh abs 24, 3CLpro inhibitor 5, Autofluor counter 20357*, BoNT A protease inconclusive, BoNT F protease 1 and Anthrax LF prot -3.
Screening CN(C)CCOCCP(=O)(c1ccccc1)c1ccccc1 returned VHR inh abs 20, 3CLpro inhibitor -1, Autofluor counter 23350*, BoNT A protease 1, BoNT F protease 4 and Anthrax LF prot 2.
For CCOC(=O)SC1=N/C(=C\c2ccc(N(C)C)cc2)C(=O)S1 the results were VHR inh abs -1, 3CLpro inhibitor 3, Autofluor counter 19076*, BoNT A protease 24, BoNT F protease 14 and Anthrax LF prot 20.
`O=C(O)CSc1ncnc2nc[nH]c12` gave VHR inh abs 39, 3CLpro inhibitor 0, Autofluor counter 20292*, BoNT A protease 0, BoNT F protease 0 and Anthrax LF prot 0.
For COc1cc(C(=O)N2CCN(C(=O)c3cc(-c4ccccc4)n[nH]3)CC2)cc(OC)c1OC the results were VHR inh abs 3, 3CLpro inhibitor -8, Autofluor counter 5879, BoNT A protease 0, BoNT F protease 2 and Anthrax LF prot -2.
For O=C(Nc1nc2ccccc2s1)C1CCCN1S(=O)(=O)c1ccc(Cl)cc1 (stereo not given) the results were VHR inh abs -12, 3CLpro inhibitor 0, Autofluor counter 22849*, BoNT A protease inconclusive, BoNT F protease -7 and Anthrax LF prot -2.
O=C(NCCCNCc1ccccc1)c1ccccn1 was read as VHR inh abs -12, 3CLpro inhibitor -3, Autofluor counter 24330*!, BoNT A protease 0, BoNT F protease -9 and Anthrax LF prot 2.
Screening COC(=O)c1ccccc1NC(=O)COc1ccccc1 returned VHR inh abs -4, 3CLpro inhibitor -4, Autofluor counter 10312, BoNT A protease -1, BoNT F protease -17 and Anthrax LF prot -5.
Cc1c(C(=O)N(CCO)Cc2ccccc2)oc2c(F)cccc12 was read as VHR inh abs 56*, 3CLpro inhibitor -3, Autofluor counter 3623, BoNT A protease 0, BoNT F protease inconclusive and Anthrax LF prot -6.
Screening CC(=O)n1ccnc1 returned VHR inh abs 2, 3CLpro inhibitor -4, Autofluor counter 5532, BoNT A protease 0, BoNT F protease -5 and Anthrax LF prot -6.
`C=CCNc1ncnc2c1ncn2[C@H]1CN(Cc2ccccc2)C[C@@H](COC(C)=O)O1` gave Autofluor counter 3071, BoNT A protease 0, BoNT F protease -5 and Anthrax LF prot -6.
Screening CCCN1CCN(C(=O)c2ccc3[nH]c(C)c(C)c3c2)CC1 returned Autofluor counter 3636, BoNT A protease 0, BoNT F protease 1 and Anthrax LF prot 4.
`CCOC(=O)C1CCCN(C(=O)CN2C(=O)c3ccccc3C2=O)C1` (stereo not given) gave VHR inh abs 16, 3CLpro inhibitor -1, Autofluor counter 20127*, BoNT A protease inconclusive, BoNT F protease -1 and Anthrax LF prot -1.
Screening COc1ccc(C(=O)N/C(=C\c2cccc3ccccc23)C(=O)N2CCN(C)CC2)cc1OC returned VHR inh abs 6, 3CLpro inhibitor 0, Autofluor counter 4178, BoNT A protease 1, BoNT F protease -5 and Anthrax LF prot 0.
Screening COc1cc(C(=O)Nc2ccc(N3CCCS3(=O)=O)cc2)c([N+](=O)[O-])cc1OC returned Autofluor counter 18232*, BoNT A protease -50, BoNT F protease -85 and Anthrax LF prot -12.
`O=[N+]([O-])c1ccccc1/C=C\C=N\N1CCN(c2ccccc2)CC1` gave VHR inh abs 19, 3CLpro inhibitor 8, Autofluor counter 4279, BoNT A protease -1, BoNT F protease -6 and Anthrax LF prot -4.
Screening Cc1ccc2nc(C3CCCCC3)c(Cc3cccc(F)c3)n2c1 returned Autofluor counter 4303, BoNT A protease -1, BoNT F protease -17 and Anthrax LF prot 8.
`O=C(NCc1ccc(F)cc1)c1cccnc1C(=O)O` gave VHR inh abs 21, 3CLpro inhibitor -4, Autofluor counter 3344, BoNT A protease 0, BoNT F protease 4 and Anthrax LF prot -6.
CC(=O)Nc1ccc(S(=O)(=O)NC2(C(F)(F)F)NC(=O)N(C3CCCCC3)C2=O)cc1 (stereo not given) was read as VHR inh abs 4, 3CLpro inhibitor 2, Autofluor counter 23390*, BoNT A protease inconclusive, BoNT F protease 0 and Anthrax LF prot -5.
For CCC(=O)N1CCN=C1SCc1cccc(F)c1 the results were VHR inh abs 61, 3CLpro inhibitor -4, Autofluor counter 4502, BoNT A protease 1, BoNT F protease -13 and Anthrax LF prot -3.
COc1cc(OC)cc(C(=O)NC(C(=O)Nc2ccc3nc(C)sc3c2)C(C)C)c1 (stereo not given) was read as Autofluor counter 7926, BoNT A protease 0, BoNT F protease 0 and Anthrax LF prot -10.
Screening Cc1cc(C)cc(C(O)c2ncc(-c3ccccc3)[nH]2)c1 (stereo not given) returned Autofluor counter 3488, BoNT A protease 0, BoNT F protease -5 and Anthrax LF prot 1.
O=C(c1ccc(Cn2c(=S)[nH]c3ccccc3c2=O)cc1)N1CCN(c2ccccn2)CC1 was read as VHR inh abs 6, 3CLpro inhibitor 5, Autofluor counter 4232, BoNT A protease -1, BoNT F protease -11 and Anthrax LF prot -4.
For CN(C)c1ccc2c(c1)Sc1cc(N(C)C)ccc1N2C(=O)c1ccccc1 the results were VHR inh abs 16, 3CLpro inhibitor -2, Autofluor counter 4897, BoNT A protease -5, BoNT F protease inconclusive and Anthrax LF prot -7.
`O=C1NC(c2ccccc2)=C(c2nc3ccccc3s2)C(c2ccc(O)cc2)N1` (stereo not given) gave VHR inh abs 25, 3CLpro inhibitor 7, Autofluor counter 21586*, BoNT A protease 2, BoNT F protease 2 and Anthrax LF prot -5.
